Measurements as given in the supplement of paper PMC11732987, “Enantioselective OTUD7B fragment discovery through chemoproteomics screening and high-throughput optimisation” (Communications Chemistry, 2025).

Key:
Experiment in all cases: log2 ratio of Biotin-Ahx-Ub-VS probe labelling (fragment/DMSO); higher = less target engagement (more negative = stronger competition), active = hit call of the paper (q ≤ 0.05, log2 ratio ≤ -1)
Settings in all cases: compound concentration: 200 uM; treatment time: 3 h
USP19 = biological target: T1, USP19 (UniProt O94966)
T1 sequence (whole entry): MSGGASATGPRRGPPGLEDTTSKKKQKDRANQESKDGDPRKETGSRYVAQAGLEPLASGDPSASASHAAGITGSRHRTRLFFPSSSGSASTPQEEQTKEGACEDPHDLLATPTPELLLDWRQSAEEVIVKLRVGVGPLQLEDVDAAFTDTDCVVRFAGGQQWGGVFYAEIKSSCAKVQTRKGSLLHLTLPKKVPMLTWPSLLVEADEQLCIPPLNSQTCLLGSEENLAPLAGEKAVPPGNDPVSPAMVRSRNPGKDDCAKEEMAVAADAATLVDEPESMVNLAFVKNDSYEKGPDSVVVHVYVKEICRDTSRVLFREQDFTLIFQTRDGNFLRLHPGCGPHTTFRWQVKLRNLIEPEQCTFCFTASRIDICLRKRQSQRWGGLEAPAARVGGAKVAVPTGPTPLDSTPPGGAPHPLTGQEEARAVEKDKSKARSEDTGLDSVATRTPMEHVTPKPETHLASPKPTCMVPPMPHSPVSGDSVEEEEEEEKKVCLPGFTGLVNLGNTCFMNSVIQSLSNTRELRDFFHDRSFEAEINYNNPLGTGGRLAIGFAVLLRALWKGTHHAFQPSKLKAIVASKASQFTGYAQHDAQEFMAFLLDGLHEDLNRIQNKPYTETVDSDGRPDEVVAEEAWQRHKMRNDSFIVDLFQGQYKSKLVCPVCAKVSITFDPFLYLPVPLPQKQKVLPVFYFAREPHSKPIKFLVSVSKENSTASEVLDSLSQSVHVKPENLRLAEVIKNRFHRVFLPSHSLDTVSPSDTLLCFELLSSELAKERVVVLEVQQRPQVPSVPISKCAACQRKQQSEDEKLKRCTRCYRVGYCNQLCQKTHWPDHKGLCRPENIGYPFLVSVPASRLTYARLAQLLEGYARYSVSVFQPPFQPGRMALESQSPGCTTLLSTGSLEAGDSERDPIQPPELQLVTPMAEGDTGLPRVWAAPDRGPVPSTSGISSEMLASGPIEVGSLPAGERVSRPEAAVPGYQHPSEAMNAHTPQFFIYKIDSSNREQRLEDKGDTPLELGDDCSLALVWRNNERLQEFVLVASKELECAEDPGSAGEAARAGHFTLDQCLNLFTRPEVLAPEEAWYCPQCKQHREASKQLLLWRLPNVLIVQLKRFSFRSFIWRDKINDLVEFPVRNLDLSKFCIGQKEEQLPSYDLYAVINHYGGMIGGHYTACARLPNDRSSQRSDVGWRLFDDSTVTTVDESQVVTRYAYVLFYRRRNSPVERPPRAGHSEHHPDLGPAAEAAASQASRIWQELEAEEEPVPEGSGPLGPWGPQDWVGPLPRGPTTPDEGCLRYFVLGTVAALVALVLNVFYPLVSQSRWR
Procedure, shortened: (§1)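 Fragment (200 µM) or vehicle was incubated for 3 h with triplicate HEK293T lysate samples of 495 µg, which were then treated with Biotin-Ahx-Ub-VS at 0.5 µM final for 1 h. Labelled DUBs were enriched on NeutrAvidin, digested with LysC and trypsin, and analysed by diaPASEF LC-MS/MS. Values are average log2 fragment/vehicle ratios from an unpaired t-test on global-median-normalised Spectronaut label-free quantities, using proteins with ≥2 unique peptides.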

USP24 = USP24 (UniProt Q9UPU5)
Procedure, shortened: as §1

USP25 = biological target: T2, USP25 (UniProt Q9UHP3)
T2 sequence (whole entry): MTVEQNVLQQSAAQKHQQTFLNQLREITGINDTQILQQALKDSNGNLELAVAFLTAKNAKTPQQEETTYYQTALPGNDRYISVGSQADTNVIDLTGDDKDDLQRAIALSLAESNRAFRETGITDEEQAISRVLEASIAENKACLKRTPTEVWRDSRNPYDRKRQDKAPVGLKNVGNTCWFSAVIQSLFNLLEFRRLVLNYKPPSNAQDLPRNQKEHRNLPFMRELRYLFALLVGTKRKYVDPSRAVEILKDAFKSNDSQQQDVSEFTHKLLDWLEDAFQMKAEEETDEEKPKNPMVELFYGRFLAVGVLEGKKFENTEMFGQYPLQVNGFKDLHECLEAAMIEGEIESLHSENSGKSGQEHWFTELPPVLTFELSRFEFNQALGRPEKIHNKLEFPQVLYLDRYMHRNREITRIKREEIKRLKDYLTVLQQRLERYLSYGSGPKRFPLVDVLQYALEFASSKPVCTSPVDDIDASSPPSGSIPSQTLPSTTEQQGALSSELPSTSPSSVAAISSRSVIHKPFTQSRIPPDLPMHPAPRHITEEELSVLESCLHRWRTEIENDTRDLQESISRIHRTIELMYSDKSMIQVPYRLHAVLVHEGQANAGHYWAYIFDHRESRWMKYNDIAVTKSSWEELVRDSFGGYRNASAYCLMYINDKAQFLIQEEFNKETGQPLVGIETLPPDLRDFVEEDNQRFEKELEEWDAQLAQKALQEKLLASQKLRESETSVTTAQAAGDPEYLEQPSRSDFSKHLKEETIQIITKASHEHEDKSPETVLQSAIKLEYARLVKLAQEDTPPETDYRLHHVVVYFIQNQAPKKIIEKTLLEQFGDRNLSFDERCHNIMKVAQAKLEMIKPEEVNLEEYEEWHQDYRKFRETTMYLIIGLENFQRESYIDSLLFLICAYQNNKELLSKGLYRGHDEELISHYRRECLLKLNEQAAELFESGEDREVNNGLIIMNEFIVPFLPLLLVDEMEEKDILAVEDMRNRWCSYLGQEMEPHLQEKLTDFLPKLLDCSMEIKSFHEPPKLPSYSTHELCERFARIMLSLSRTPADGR
Procedure, shortened: as §1

USP28 = biological target: T3, USP28 (UniProt Q96RU2)
T3 sequence (whole entry): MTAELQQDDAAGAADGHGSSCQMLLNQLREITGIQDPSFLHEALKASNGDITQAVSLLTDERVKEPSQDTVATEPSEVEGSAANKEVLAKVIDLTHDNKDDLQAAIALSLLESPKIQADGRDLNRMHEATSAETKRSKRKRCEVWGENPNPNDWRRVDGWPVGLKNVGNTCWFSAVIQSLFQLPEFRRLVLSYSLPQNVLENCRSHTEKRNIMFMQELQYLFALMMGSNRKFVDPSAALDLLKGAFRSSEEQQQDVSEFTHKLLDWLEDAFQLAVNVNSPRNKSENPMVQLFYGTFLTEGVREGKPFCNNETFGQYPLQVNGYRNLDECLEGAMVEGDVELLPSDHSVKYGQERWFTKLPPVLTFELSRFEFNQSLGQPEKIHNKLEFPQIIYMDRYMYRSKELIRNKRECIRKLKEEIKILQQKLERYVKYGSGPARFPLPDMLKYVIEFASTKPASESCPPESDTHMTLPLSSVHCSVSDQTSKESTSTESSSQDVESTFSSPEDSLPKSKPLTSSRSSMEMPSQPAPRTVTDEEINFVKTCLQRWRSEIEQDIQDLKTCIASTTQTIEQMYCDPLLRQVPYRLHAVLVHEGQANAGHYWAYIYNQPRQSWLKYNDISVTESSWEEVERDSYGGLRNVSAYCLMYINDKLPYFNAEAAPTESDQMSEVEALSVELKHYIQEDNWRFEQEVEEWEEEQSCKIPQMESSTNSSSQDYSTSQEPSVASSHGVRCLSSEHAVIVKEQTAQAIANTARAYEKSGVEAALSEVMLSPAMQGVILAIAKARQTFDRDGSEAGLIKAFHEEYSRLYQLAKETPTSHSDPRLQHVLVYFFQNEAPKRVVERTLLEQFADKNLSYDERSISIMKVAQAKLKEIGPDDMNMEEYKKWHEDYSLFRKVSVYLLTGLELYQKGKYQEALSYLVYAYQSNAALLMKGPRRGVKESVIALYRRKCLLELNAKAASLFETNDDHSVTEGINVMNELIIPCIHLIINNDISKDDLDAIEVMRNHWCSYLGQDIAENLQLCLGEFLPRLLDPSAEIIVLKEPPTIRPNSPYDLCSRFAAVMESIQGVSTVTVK
Procedure, shortened: as §1

Measured: log2 ratio of Biotin-Ahx-Ub-VS probe labelling

Sequence of USP24 (Q9UPU5 whole entry): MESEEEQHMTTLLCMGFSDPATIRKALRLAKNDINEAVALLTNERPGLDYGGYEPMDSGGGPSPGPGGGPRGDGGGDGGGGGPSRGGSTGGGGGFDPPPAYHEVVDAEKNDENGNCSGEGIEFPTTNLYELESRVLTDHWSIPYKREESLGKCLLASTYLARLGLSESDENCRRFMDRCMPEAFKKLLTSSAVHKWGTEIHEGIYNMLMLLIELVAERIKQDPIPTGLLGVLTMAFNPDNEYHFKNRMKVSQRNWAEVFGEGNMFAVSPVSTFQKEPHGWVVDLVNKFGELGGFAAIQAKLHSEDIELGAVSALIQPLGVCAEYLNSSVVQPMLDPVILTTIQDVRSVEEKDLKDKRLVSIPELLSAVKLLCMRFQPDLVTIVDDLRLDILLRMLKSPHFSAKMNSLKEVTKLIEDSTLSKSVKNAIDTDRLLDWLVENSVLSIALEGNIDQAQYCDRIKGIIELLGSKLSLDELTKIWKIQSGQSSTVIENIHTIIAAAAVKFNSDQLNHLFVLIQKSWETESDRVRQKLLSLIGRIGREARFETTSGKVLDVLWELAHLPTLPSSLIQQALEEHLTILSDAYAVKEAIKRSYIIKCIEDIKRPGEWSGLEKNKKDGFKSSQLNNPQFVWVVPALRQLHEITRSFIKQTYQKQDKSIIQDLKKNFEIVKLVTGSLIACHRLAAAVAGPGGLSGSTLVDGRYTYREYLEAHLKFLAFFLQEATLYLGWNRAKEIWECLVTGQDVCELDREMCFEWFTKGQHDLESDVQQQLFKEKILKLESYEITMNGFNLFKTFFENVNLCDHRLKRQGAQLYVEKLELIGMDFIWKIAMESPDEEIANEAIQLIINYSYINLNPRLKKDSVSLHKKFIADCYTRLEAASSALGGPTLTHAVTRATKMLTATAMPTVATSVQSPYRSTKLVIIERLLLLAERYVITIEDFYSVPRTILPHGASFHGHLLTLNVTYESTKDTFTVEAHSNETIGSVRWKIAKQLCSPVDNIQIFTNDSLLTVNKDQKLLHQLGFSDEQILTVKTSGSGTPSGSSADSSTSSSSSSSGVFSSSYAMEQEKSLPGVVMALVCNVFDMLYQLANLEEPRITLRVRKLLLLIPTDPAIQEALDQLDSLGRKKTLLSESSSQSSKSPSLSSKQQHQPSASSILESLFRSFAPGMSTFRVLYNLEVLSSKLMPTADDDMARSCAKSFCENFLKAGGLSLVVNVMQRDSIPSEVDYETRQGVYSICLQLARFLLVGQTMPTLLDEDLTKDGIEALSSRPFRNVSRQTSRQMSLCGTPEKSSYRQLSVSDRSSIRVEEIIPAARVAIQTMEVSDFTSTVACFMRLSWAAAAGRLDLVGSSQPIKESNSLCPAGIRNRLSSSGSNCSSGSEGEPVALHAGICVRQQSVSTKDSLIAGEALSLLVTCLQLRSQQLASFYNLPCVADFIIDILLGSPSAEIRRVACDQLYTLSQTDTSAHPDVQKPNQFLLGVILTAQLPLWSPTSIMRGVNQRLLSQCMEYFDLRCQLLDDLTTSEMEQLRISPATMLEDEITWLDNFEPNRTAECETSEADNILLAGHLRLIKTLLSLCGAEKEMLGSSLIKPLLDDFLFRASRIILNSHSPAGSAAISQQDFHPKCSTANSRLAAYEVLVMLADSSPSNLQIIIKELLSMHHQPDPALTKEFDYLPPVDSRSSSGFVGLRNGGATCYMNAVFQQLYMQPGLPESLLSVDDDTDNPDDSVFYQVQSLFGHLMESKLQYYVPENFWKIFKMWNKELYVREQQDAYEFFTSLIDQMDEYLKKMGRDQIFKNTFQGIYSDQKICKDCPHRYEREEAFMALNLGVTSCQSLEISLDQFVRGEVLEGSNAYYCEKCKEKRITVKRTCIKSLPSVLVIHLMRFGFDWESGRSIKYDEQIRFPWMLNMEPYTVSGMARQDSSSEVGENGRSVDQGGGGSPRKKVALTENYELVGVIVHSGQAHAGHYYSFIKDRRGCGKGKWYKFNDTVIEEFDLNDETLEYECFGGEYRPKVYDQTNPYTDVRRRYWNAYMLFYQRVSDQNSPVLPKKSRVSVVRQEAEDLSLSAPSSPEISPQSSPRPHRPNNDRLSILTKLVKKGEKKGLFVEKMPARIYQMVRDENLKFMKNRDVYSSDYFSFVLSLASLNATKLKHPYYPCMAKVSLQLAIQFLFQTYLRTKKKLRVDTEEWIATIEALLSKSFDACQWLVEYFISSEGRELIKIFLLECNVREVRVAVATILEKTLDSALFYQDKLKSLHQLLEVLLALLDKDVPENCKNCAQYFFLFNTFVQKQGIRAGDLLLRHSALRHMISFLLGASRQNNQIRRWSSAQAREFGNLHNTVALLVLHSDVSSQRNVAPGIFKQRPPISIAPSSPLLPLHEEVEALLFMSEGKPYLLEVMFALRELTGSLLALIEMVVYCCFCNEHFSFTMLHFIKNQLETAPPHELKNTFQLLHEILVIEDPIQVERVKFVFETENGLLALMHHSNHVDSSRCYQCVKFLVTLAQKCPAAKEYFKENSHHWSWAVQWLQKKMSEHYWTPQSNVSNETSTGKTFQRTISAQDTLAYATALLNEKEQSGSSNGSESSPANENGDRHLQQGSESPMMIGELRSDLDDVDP

O=C(CCl)N1CCC(O)(Cc2ccc(F)cc2)C1 (centres undefined)
inactive: USP19 -0.323 | USP24 -0.262 | USP25 -0.107 | USP28 -0.353
